Experimental data published in PubChem BioAssay.
Active and inactive are the calls of the source.

How the values were obtained:
[1] = E. coli DRC41 culture turbidity changes, primary screen, E. coli filamentation inducer project, strain DRC41, OD650, 48 h (AID 1152);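 note: E. coli MC1000 strain DRC41 lacking acrAB efflux pump and sulA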; conditions: E. coli DRC41 (acrAB sulA), higher = more signal, called active from +8 up or from −8 down
[2] = small-molecule binders of probe aLefty1, primary screen, biochemical, small-molecule microarray, 635/667 nm fluorescence (AID 1153); conditions: higher = more signal;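 note: score merges spot fluorescence with signal-to-noise ratio from the scanned slide images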
[3] = PSAC antagonists in infected red cells, primary screen, cell-based, P. falciparum Indochina, OD700, 1 h (AID 1154); conditions: P. falciparum Indochina infected RBC osmotic lysis, higher = more signal, called active from +8 up or from −8 down
[4] = PSAC antagonists in infected red cells, primary screen, cell-based, P. falciparum Indochina, OD700, 2 h (AID 1155);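 note: lysis reports solute entry through the parasite surface anion channel PSAC; channel blockers reduce lysis of infected cells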; conditions: P. falciparum Indochina infected erythrocytes, osmotic lysis OD700; higher = more signal, called active from +8 up or from −8 down
[5] = osmotic lysis modulators in infected erythrocytes, primary screen, PSAC antagonist project, cell-based, P. falciparum Indochina, OD700, 3 h (AID 1156); conditions: higher = more signal, called active from +8 up or from −8 down
[6] = PSAC antagonists in infected red cells, primary screen, cell-based, P. falciparum Indochina, OD700, 18 h (AID 1157); conditions: P. falciparum Indochina infected erythrocytes, osmotic lysis OD700, 18 h; higher = more signal, called active from +8 up or from −8 down
[7] = modulators of S6 phosphorylation in cells, primary screen, cell-based, A549, cytoblot, luminescence, serum-stimulated (AID 1158); conditions: A549 phospho-S6 cytoblot, 5 h, higher = more signal;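 note: serum-stimulated A549 lung adenocarcinoma cells; signal is phosphorylated S6 detected by cytoblot immunostaining with HRP secondary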
[8] = target: NADPH oxidase 2 (Homo sapiens) (UniProt P04839); assay: NOX2-dependent H2O2 signal modulators, primary screen, NOX inhibitor project, cell-based, HEK293-NOX2, PMA-stimulated, Amplex Red fluorescence (AID 1159); conditions: 45 min, higher = more signal, called active from +8 up or from −8 down; note: test concentration not given here
Chain of NADPH oxidase 2 (Homo sapiens) (P04839 whole entry, looked up): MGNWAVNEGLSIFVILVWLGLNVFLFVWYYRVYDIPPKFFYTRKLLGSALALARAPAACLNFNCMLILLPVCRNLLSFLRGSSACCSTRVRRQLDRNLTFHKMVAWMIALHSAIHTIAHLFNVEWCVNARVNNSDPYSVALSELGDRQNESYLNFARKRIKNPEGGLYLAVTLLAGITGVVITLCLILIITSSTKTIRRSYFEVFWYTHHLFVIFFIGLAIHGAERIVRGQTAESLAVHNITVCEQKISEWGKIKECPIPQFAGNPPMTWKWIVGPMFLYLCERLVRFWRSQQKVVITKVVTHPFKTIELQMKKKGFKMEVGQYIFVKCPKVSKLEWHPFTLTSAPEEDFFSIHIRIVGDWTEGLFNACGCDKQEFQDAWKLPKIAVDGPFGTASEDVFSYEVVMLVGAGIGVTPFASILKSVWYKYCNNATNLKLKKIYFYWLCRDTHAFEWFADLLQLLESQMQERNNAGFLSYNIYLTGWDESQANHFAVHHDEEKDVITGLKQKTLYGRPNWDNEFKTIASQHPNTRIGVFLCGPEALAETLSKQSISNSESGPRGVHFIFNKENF

[9] = target: NADPH oxidase 4 (Homo sapiens) (UniProt Q9NPH5); assay: NOX4-dependent H2O2 signal modulators, primary screen, NOX inhibitor project, cell-based, HEK293-NOX4, tetracycline-induced, Amplex Red fluorescence (AID 1160); conditions: 45 min, higher = more signal, called active from +8 up or from −8 down
Chain of NADPH oxidase 4 (Homo sapiens) (Q9NPH5 whole entry, looked up): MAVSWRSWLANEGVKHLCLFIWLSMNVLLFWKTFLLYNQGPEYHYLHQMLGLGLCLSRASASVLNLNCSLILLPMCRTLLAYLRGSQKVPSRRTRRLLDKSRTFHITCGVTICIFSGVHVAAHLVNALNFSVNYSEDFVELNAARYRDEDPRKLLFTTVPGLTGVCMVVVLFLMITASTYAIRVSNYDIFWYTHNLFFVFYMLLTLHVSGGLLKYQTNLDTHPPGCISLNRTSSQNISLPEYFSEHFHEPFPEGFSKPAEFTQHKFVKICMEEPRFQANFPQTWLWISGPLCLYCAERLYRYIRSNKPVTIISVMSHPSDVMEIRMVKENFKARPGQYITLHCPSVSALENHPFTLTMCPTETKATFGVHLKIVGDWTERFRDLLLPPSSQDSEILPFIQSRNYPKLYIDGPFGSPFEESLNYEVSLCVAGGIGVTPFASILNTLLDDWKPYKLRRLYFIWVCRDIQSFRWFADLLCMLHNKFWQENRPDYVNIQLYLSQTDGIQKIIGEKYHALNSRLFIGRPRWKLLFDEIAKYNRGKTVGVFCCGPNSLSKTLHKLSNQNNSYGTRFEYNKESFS

[10] = target: NADPH oxidase 5 (Homo sapiens) (UniProt Q96PH1); assay: NOX5-dependent H2O2 signal modulators, primary screen, NOX inhibitor project, cell-based, HEK293-NOX5, Amplex Red fluorescence (AID 1161); conditions: HEK293-NOX5, ionomycin, 45 min, higher = more signal
Chain of NADPH oxidase 5 (Homo sapiens) (Q96PH1 whole entry, looked up): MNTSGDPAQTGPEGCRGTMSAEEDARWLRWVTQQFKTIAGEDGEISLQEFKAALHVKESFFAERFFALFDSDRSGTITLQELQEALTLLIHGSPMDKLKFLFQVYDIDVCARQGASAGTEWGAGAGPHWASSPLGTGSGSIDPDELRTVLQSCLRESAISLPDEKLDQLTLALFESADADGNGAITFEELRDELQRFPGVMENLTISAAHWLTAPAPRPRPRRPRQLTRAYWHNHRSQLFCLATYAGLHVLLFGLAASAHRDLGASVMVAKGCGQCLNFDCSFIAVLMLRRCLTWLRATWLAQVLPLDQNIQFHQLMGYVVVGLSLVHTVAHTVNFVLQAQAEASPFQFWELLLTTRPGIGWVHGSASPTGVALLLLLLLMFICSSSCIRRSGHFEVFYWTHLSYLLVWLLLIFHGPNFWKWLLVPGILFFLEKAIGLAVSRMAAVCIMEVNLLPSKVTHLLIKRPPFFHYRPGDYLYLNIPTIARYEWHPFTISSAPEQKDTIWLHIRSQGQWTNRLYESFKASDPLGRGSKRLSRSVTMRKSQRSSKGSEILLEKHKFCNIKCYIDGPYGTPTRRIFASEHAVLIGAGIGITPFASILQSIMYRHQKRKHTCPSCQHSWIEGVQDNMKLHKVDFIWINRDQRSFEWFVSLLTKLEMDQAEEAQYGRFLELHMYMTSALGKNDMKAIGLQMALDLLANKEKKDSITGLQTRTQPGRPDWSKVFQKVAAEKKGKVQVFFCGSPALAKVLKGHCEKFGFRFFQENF

[11] = A549 cell viability effects, profiling panel, calcein-AM fluorescence, 48 h, basal (AID 1162); conditions: higher = more signal; note: test concentration not given here
[12] = adipocyte viability effects, profiling panel, cell-based, 3T3-L1 adipocytes, calcein-AM fluorescence, 48 h, basal (AID 1163); conditions: 3T3-L1 adipocytes viability, higher = more signal; note: test concentration not given here
[13] = HepG2 cell viability effects, profiling panel, calcein-AM fluorescence, 48 h, basal (AID 1164); conditions: higher = more signal; note: test concentration not given here
[14] = MM1S cell viability effects, profiling panel, calcein-AM fluorescence, 48 h, basal (AID 1165); conditions: higher = more signal;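 note: viability of MM1S multiple myeloma cells under basal unstimulated conditions; test concentration not given here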
[15] = basal RPMI8226 viability, no added stimulus, profiling panel, cell-based, calcein-AM fluorescence, 48 h, PK04 Diversity Set (AID 1166); conditions: RPMI8226 myeloma viability, higher = more signal;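 note: cells grown under basal conditions without added stimulus; test concentration not given here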
[16] = basal HepG2 mitochondrial membrane potential changes, profiling panel, cell-based, JC-1 fluorescence, 24 h, 100 nL compound (AID 1167); conditions: higher = more signal; note: test concentration not given here
[17] = basal 3T3-L1 adipocyte mitochondrial potential changes, profiling panel, cell-based, JC-1 fluorescence, 3T3-L1 adipocytes, 24 h, 100 nL compound (AID 1168); conditions: JC-1 mitochondrial fluorescence, higher = more signal, called active from +8 up or from −8 down; note: test concentration not given here
[18] = basal RPMI8226 mitochondrial membrane potential changes, profiling panel, cell-based, JC-1 fluorescence, 24 h, 100 nL compound (AID 1169); conditions: RPMI8226 myeloma, JC-1 mitochondrial potential fluorescence, higher = more signal; note: test concentration not given here
[19] = basal MM1S mitochondrial membrane potential changes, profiling panel, cell-based, JC-1 fluorescence, 24 h, 100 nL compound (AID 1170); conditions: higher = more signal; note: test concentration not given here
[20] = A549 lung cancer cell viability effects, profiling panel, resazurin fluorescence, 24 h, PK04 Diversity Set (AID 1171); conditions: higher = more signal, called active from +8 up or from −8 down; note: test concentration not given here

Structure (SMILES)	z-score [1]	composite z-score [2]	z-score [3]	z-score [4]	z-score [5]	z-score [6]	z-score [7]	z-score [8]	z-score [9]	z-score [10]	z-score [11]	z-score [12]	z-score [13]	z-score [14]	z-score [15]	z-score [16]	z-score [17]	z-score [18]	z-score [19]	z-score [20]
COCCCNC(=O)[C@@]1(CCC(=O)OC(C)(C)C)N=C(c2ccc(OCCCO)cc2)O[C@H]1c1ccccc1CN=[N+]=[N-]	0.369 (inactive)	0.428	23.2 (active)	4.71 (inactive)	1.35 (inactive)	0.883 (inactive)	0.0769	1.95 (inactive)	2.2 (inactive)	2.48	0.463	0.892	-0.244	0.153	-0.853	0.88	-0.736 (inactive)	0.665	0.5	0.155 (inactive)
CN(C)CCCCCCNC(=O)[C@H]1C[C@H]2C(=O)N[C@@H](CCCCN)C(=O)N2[C@H]1c1ccc(O)cc1	-0.261 (inactive)	2.82	-0.294 (inactive)	0.155 (inactive)	-0.844 (inactive)	0.303 (inactive)	0.169	0.418 (inactive)	-0.145 (inactive)	0.887	-0.466	0.71	0.266	-1.05	-0.0908	0.758	-0.935 (inactive)	-0.773	0.237	0.283 (inactive)
COc1ccc(CCN2C(=O)[C@@]3(Cc4ccccc42)c2ccccc2C(=O)N(Cc2ccccc2Cl)[C@H]3c2ccc(CO)cc2)cc1	0.641 (inactive)	0.0844	2.59 (inactive)	0.346 (inactive)	0.679 (inactive)	0.425 (inactive)	0.306	1.3 (inactive)	-1.49 (inactive)	1.28	0.517	-0.0827	0.589	0.23	-0.441	0.308	-0.106 (inactive)	-0.316	0.256	-0.343 (inactive)
Cc1ccccc1C(O)C1C=CC2C(=O)N(C)C(=O)C2N1N1CCCCC1 (stereo not given)	-1.52 (inactive)	0.563	0.234 (inactive)	0.479 (inactive)	0.126 (inactive)	1.02 (inactive)	-0.467	-0.182 (inactive)	0.0457 (inactive)	-1.46	-0.578	-1.18	-0.979	-0.587	-0.436	-1.64	-1.01 (inactive)	0.207	0.201	-0.464 (inactive)
COC(=O)[C@@]1(Cc2ccc(OC)cc2)[C@H]2c3cc(C(=O)N(C)C)n(Cc4c(OC)[nH]cc(C)c4=O)c3C[C@H]2CN1C(=O)c1ccccc1	-0.348 (inactive)	0.276	0.275 (inactive)	-0.997 (inactive)	-0.456 (inactive)	-2.25 (inactive)	2.46	0.689 (inactive)	-0.265 (inactive)	-3.64	0.249	-0.0161	1.17	0.685	1.13	1.95	0.274 (inactive)	-0.213	-1.65	-1.52 (inactive)
NCCCCCCNC(=O)[C@H]1C[C@H]2C(=O)NCC(=O)N2[C@H]1c1cccc(OCCO)c1	1.17 (inactive)	0.119	1.68 (inactive)	-0.0225 (inactive)	-1.63 (inactive)	0.202 (inactive)	0.384	0.719 (inactive)	0.513 (inactive)	1.36	2.15	-0.143	0.674	-0.0318	0.554	2.48	-0.194 (inactive)	-0.417	0.535	1.34 (inactive)
C=C(COC)C(=O)CC[C@@H](OC(=O)c1cccnc1)c1ccc(CO)o1	0.272 (inactive)	-0.0536	1.47 (inactive)	0.145 (inactive)	0.0755 (inactive)	0.038 (inactive)	-0.0125	1.59 (inactive)	0.304 (inactive)	0.21	0.408	-0.615	0.0726	-0.193	-0.205	-0.178	-0.294 (inactive)	0.0598	0.627	0.709 (inactive)
COc1cccc(C(=O)O[C@H]2CC[C@]3(C)C4=C(CCC3C2(C)C)[C@]2(C)CC[C@H]([C@H](C)CCCC(C)C)[C@@]2(C)CC4)c1 (stereo not given in full)	3.47 (inactive)	0.0752	-0.264 (inactive)	-0.611 (inactive)	-0.306 (inactive)	-1.63 (inactive)	0.801	-0.606 (inactive)	0.0302 (inactive)	0.689	0.583	0.146	0.689	-0.56	0.241	1.28	0.387 (inactive)	-0.0502	-1.49	0.479 (inactive)
CN1C=C(C(=O)OCCS(C)(=O)=O)C(C(=O)OCCS(C)(=O)=O)=CC(CCCO)=CC1C1CC1 (stereo not given)	1.07 (inactive)	0.026	1.43 (inactive)	0.63 (inactive)	0.483 (inactive)	0.16 (inactive)	0.471	-2.51 (inactive)	-1.07 (inactive)	-1.38	-0.731	0.197	1.23	0.509	0.535	0.838	0.448 (inactive)	0.326	-1.09	0.129 (inactive)
